Measurements reported in PubChem BioAssay (NCI).
This is part of a sample that, as a whole, favours compounds with a hit. Of some 83,000 tested, about 20% had one in any assay.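 Method: cells in 96-well plates; compound added at one concentration; 48 h incubation; percent growth measured; values under 10 scored active.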 Activity calls are given as the source filed them.

Columns and labels:
Experiment in all cases: NCI-60 one-dose screen, 48 h (100 = growth as untreated, 0 = no growth, -100 = all killed)
Conditions in all cases: 10 µM unless noted
SK-MEL-2 melanoma = tested on: SK-MEL-2 melanoma
EKVX NSCLC = tested on: EKVX NSCLC
SN12C renal = tested on: SN12C renal
UO-31 renal = tested on: UO-31 renal
TK-10 renal = tested on: TK-10 renal
ACHN renal = tested on: ACHN renal
CAKI-1 renal = tested on: CAKI-1 renal
A498 renal = tested on: A498 renal
CCRF-CEM leukemia = tested on: CCRF-CEM leukemia
MOLT-4 leukemia = tested on: MOLT-4 leukemia

Measured: growth

COc1ccccc1CNCCCCCCCCCCCCN1C(=O)c2ccc3c4c(ccc(c24)C1=O)C(=O)N(CCCCCCCCCCCCNCc1ccccc1OC)C3=O
inactive: SK-MEL-2 melanoma 107% | EKVX NSCLC 109% | SN12C renal 74.1% | UO-31 renal 109% | ACHN renal 78.4% | CAKI-1 renal 102% | CCRF-CEM leukemia 50.4% | MOLT-4 leukemia 64.6%
active: TK-10 renal -46.7% | A498 renal -60.4%

COc1cc(C2C3=C(COC3=O)N(CCO)c3cc4c(cc32)OCO4)cc(OC)c1O (stereo not drawn)
active: A498 renal -2.62%
inactive: SK-MEL-2 melanoma 25% | EKVX NSCLC 57.2% | SN12C renal 52.7% | UO-31 renal 57.9% | TK-10 renal 61.8% | ACHN renal 37.9% | CAKI-1 renal 60.4% | CCRF-CEM leukemia 28.6% | MOLT-4 leukemia 47.6%

COc1ccc(Sc2ccc3[nH]c(=O)nc(N)c3c2)cc1
inactive: SK-MEL-2 melanoma 104% | EKVX NSCLC 95.5% | SN12C renal 101% | UO-31 renal 99.2% | TK-10 renal 105% | ACHN renal 107% | CAKI-1 renal 106% | A498 renal 98.6% | CCRF-CEM leukemia 95.3% | MOLT-4 leukemia 97.7%

COc1ccc(-c2nc3sccn3c2/C=C/C(=O)c2cc(OC)c(OC)c(OC)c2)cc1OC
active: SK-MEL-2 melanoma -7.87% | CAKI-1 renal 3.29% | A498 renal -2.58%
inactive: EKVX NSCLC 34.3% | SN12C renal 40.3% | UO-31 renal 14% | TK-10 renal 82.6% | ACHN renal 21.4% | CCRF-CEM leukemia 21.6% | MOLT-4 leukemia 31.4%

O=C1c2cc(S(=O)(=O)O)ccc2C(=O)c2c1cccc2[N+](=O)[O-]
inactive: SK-MEL-2 melanoma 108% | EKVX NSCLC 120% | SN12C renal 103% | UO-31 renal 85.3% | TK-10 renal 116% | ACHN renal 111% | CAKI-1 renal 102% | A498 renal 103% | CCRF-CEM leukemia 97.8% | MOLT-4 leukemia 100%

COc1ccc2c(c1)c(=O)oc1c(C)c(OCC(C)=O)ccc12
active: EKVX NSCLC 4.14%
inactive: SK-MEL-2 melanoma 115% | SN12C renal 94% | UO-31 renal 98.3% | TK-10 renal 82.7% | ACHN renal 97.2% | CAKI-1 renal 92.1% | A498 renal 90% | CCRF-CEM leukemia 99.7% | MOLT-4 leukemia 92.9%

O=C1CN2CCC1C/C2=C\c1ccnc2c(Cl)cccc12 (stereo not drawn)
inactive: SK-MEL-2 melanoma 85.8% | EKVX NSCLC 95.7% | SN12C renal 94.3% | UO-31 renal 75.5% | TK-10 renal 127% | ACHN renal 91.2% | CAKI-1 renal 93.9% | A498 renal 159% | CCRF-CEM leukemia 96.8% | MOLT-4 leukemia 97.1%

O=[N+]([O-])c1ccc(O)c2ncccc12
inactive: SK-MEL-2 melanoma 79.1% | EKVX NSCLC 39.8% | SN12C renal 35.9% | UO-31 renal 60.3% | TK-10 renal 83.2% | ACHN renal 51.8% | CAKI-1 renal 57% | A498 renal 96% | CCRF-CEM leukemia 25.5% | MOLT-4 leukemia 33.4%

COc1ccc(-c2csc3c2-n2cccc2C3=O)cc1O
active: CCRF-CEM leukemia 0.363% | MOLT-4 leukemia -10.8%
inactive: SK-MEL-2 melanoma 26.9% | EKVX NSCLC 56% | SN12C renal 29.6% | UO-31 renal 31.5% | TK-10 renal 51.3% | ACHN renal 31.7% | CAKI-1 renal 43.1% | A498 renal 38.5%

N#CC1=C(N)Oc2cc(N)ccc2C1c1ccc(F)cc1 (stereo not drawn)
inactive: SK-MEL-2 melanoma 79.8% | EKVX NSCLC 97.1% | SN12C renal 90.4% | UO-31 renal 79.5% | TK-10 renal 84.8% | ACHN renal 99.4% | CAKI-1 renal 62.6% | A498 renal 64.8% | CCRF-CEM leukemia 66.6% | MOLT-4 leukemia 70.8%

O=C(COc1ccc(/C=C2\CSc3ccccc3C2=O)cc1)c1ccc(Cl)cc1
inactive: SK-MEL-2 melanoma 95.1% | EKVX NSCLC 122% | SN12C renal 103% | UO-31 renal 89.8% | TK-10 renal 113% | ACHN renal 99% | CAKI-1 renal 96.5% | A498 renal 105% | CCRF-CEM leukemia 93.9% | MOLT-4 leukemia 82.1%

COc1cc(-c2ccc3cc(OC)c(OC)c(OC)c3c2)cc(OC)c1OC
inactive: SK-MEL-2 melanoma 61% | EKVX NSCLC 65.7% | SN12C renal 92.9% | UO-31 renal 35.5% | TK-10 renal 85.7% | ACHN renal 79.8% | CAKI-1 renal 42.5% | A498 renal 77.3% | CCRF-CEM leukemia 55.2% | MOLT-4 leukemia 83.9%

COc1cc(C(=O)N(C(C)C)C2CCCCC2)cc(OC)c1OC
inactive: SK-MEL-2 melanoma 98.5% | EKVX NSCLC 144% | SN12C renal 96.3% | UO-31 renal 89% | TK-10 renal 94% | ACHN renal 103% | CAKI-1 renal 86.6% | A498 renal 102% | CCRF-CEM leukemia 94.8% | MOLT-4 leukemia 97.1%

O=[N+]([O-])c1cc2c(cc1Br)-c1ccccc1C2
inactive: SK-MEL-2 melanoma 101% | EKVX NSCLC 77.6% | SN12C renal 85.1% | UO-31 renal 70.5% | TK-10 renal 126% | ACHN renal 94.2% | CAKI-1 renal 76.4% | A498 renal 95.1% | CCRF-CEM leukemia 70.9% | MOLT-4 leukemia 88.8%

O=C1C(N2CCOCC2)=Cc2cccc3cccc1c23
inactive: SK-MEL-2 melanoma 110% | EKVX NSCLC 60.9% | SN12C renal 106% | UO-31 renal 88.9% | TK-10 renal 98% | ACHN renal 96.3% | CAKI-1 renal 108% | A498 renal 84.3% | CCRF-CEM leukemia 102% | MOLT-4 leukemia 18.2%

COc1cc(/C=C/C(=O)C(=Cc2ccc(F)c(F)c2)C(=O)/C=C/c2ccc(O)c(OC)c2)ccc1O
inactive: EKVX NSCLC 72.1% | SN12C renal 31.2% | UO-31 renal 53.2% | TK-10 renal 35.5% | ACHN renal 27.3% | CAKI-1 renal 95.6% | A498 renal 116% | MOLT-4 leukemia 12.2%
active: SK-MEL-2 melanoma 6.91% | CCRF-CEM leukemia 9.98%

COc1ccc(-c2[nH]ncc2Nc2cc(OC)c(OC)c(OC)c2)cc1
inactive: SK-MEL-2 melanoma 66.4% | EKVX NSCLC 49.4% | SN12C renal 45.4% | UO-31 renal 46.8% | TK-10 renal 62% | ACHN renal 55.7% | CAKI-1 renal 36.1% | A498 renal 48.7% | CCRF-CEM leukemia 39.9% | MOLT-4 leukemia 72.6%

CCCCC/C=C\C/C=C/CCCCCCCCNC(=O)Nc1ccc([N+](=O)[O-])cc1
inactive: SK-MEL-2 melanoma 119% | EKVX NSCLC 79.1% | SN12C renal 83.2% | UO-31 renal 60.5% | TK-10 renal 82.5% | ACHN renal 65.8% | CAKI-1 renal 56.2% | A498 renal 83.7% | CCRF-CEM leukemia 31.4% | MOLT-4 leukemia 43.2%

CCCCCCCCCCCCCCCC[N+]1(C)CCOCC1
inactive: SK-MEL-2 melanoma 57.7% | EKVX NSCLC 64.1% | SN12C renal 15.4% | UO-31 renal 59.6% | ACHN renal 62.8% | CAKI-1 renal 76.3% | A498 renal 48.8%
active: TK-10 renal -36.8% | CCRF-CEM leukemia -42.1% | MOLT-4 leukemia -57.8%

CC(=O)N(CC(O)CO)c1c(I)c(C(=O)NCCO)c(I)c(C(=O)NCC(O)CO)c1I (stereo not drawn)
inactive: SK-MEL-2 melanoma 95.8% | EKVX NSCLC 105% | SN12C renal 98.9% | UO-31 renal 69.3% | TK-10 renal 114% | ACHN renal 103% | CAKI-1 renal 99.3% | A498 renal 110% | CCRF-CEM leukemia 93.4% | MOLT-4 leukemia 84.3%

Brc1ccc(Br)nn1
active: SK-MEL-2 melanoma -50.2% | EKVX NSCLC -95.4% | SN12C renal -76.8% | UO-31 renal -39.9% | TK-10 renal -78.3% | ACHN renal 2.74% | CAKI-1 renal -92.3% | A498 renal -80.8% | CCRF-CEM leukemia -13.5% | MOLT-4 leukemia -13.6%

CC1CCCCN1S(=O)(=O)c1ccc(CN=C=S)cc1 (stereo not drawn)
inactive: SK-MEL-2 melanoma 94.5% | EKVX NSCLC 99.2% | SN12C renal 66.1% | UO-31 renal 54% | TK-10 renal 64.4% | CAKI-1 renal 51.2% | A498 renal 79% | CCRF-CEM leukemia 39.2% | MOLT-4 leukemia 31.1%
active: ACHN renal 4.78%

O=S(=O)(OCCO)c1ccccc1
inactive: SK-MEL-2 melanoma 102% | EKVX NSCLC 103% | SN12C renal 96.2% | UO-31 renal 90.4% | TK-10 renal 100% | ACHN renal 104% | CAKI-1 renal 88.2% | A498 renal 110% | CCRF-CEM leukemia 61.8% | MOLT-4 leukemia 108%

CC1=C(C/C=C(\C)CCC[C@H](C)CCC[C@H](C)CCCC(C)C)C(=O)c2ccccc2C1=O
inactive: SK-MEL-2 melanoma 114% | EKVX NSCLC 114% | SN12C renal 99.7% | UO-31 renal 71.7% | TK-10 renal 95.6% | ACHN renal 104% | CAKI-1 renal 103% | A498 renal 101% | CCRF-CEM leukemia 102% | MOLT-4 leukemia 101%

COc1ncnc2c1ncn2C/C(Br)=C(\Br)CCl
inactive: SK-MEL-2 melanoma 51.6% | EKVX NSCLC 114% | SN12C renal 10.8% | TK-10 renal 51.3% | ACHN renal 14.9% | CAKI-1 renal 96.2% | A498 renal 94.8% | MOLT-4 leukemia 18.9%
active: UO-31 renal -56.8% | CCRF-CEM leukemia -38.7%

CCOC(=O)c1c(-c2cc(OC)c(OC)c(OC)c2)csc1N
inactive: SK-MEL-2 melanoma 101% | EKVX NSCLC 110% | SN12C renal 105% | UO-31 renal 75.9% | TK-10 renal 93.3% | ACHN renal 99.2% | CAKI-1 renal 68.1% | A498 renal 101% | CCRF-CEM leukemia 83.7% | MOLT-4 leukemia 92.3%

O=C1/C(=C/c2ccc(Cl)cc2)N=C(c2ccccc2)N1CCc1cccs1
inactive: SK-MEL-2 melanoma 69.5% | EKVX NSCLC 72.1% | SN12C renal 45.6% | UO-31 renal 48.4% | TK-10 renal 54.8% | ACHN renal 43% | CAKI-1 renal 58.1% | A498 renal 72.7%

O=S(=O)(/N=C1C=C/C(=N\S(=O)(=O)c2ccccc2)c2ccccc2\1)c1ccccc1
inactive: SK-MEL-2 melanoma 114% | EKVX NSCLC 104% | SN12C renal 101% | UO-31 renal 67.1% | TK-10 renal 147% | ACHN renal 105% | CAKI-1 renal 99.4% | A498 renal 117% | CCRF-CEM leukemia 71.7% | MOLT-4 leukemia 87.1%
